Measured values reported in PubChem BioAssay AID651625 (National Center for Advancing Translational Sciences (NCATS), 2012).
Active and inactive are the calls of the source.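 The calls were made as follows: active = inhibition of at least 60% at a 114 µM dose; inconclusive = inhibition from 30% up to under 60% at that dose; inactive = inhibition under 30% at 114 µM.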

Molecular target: Ubiquitin carboxyl-terminal hydrolase 5 (Homo sapiens) (UniProt P45974)
Assay: Inhibitors of USP1/UAF1: SAR in USP5 diubiquitin SDS-PAGE gel assay
Conditions: USP5 K63 diubiquitin cleavage, 1 h; series mostly up to 114 µM
Description: Deubiquitinating enzymes (DUBs) are a class of enzymes that can cleave isopeptide bond formed between the C-terminal carboxylate of ubiquitin and a lysine side-chain amino group on the target protein. Among them, ubiquitin specific proteases (USPs) constitute the largest DUB family. Human USPs are emerging as promising targets for pharmacological intervention because of their connection to a number of human diseases, including prostate, colon and breast cancer (1, 2), pediatric acute lymphoblastic leukemia (3), and familial cylindromatosis (4). The advantage of inhibiting USPs lies in the potential specificity of therapeutic intervention that can lead to better efficacy and reduce nonspecific side effects. In a collaboration between the University of Delaware and the NIH Chemical Genomics Center, a high-throughput screen assay was developed to screen for USP1/UAF1 inhibitors (5). This assay is a selectivity assay that tested for activity in a USP5 diubiquitin SDS-PAGE gel assay and inactivity is the desired outcome for this assay. […]
The inhibition assay contains 5 nM USP5, 2 microM K63 linked diubiquitin, and inhibitors at varied concentrations (0.08 microM - 114 microM). […] The intensity of the individual diubiquitin and monoubiquitin band was quantified using Quantity One 4.3.1 (Biorad, Hercules, CA). The percentage of the conversion was determined and used to calculate the reaction rate. […]

Sequence of Ubiquitin carboxyl-terminal hydrolase 5 (Homo sapiens) (P45974 whole entry, looked up): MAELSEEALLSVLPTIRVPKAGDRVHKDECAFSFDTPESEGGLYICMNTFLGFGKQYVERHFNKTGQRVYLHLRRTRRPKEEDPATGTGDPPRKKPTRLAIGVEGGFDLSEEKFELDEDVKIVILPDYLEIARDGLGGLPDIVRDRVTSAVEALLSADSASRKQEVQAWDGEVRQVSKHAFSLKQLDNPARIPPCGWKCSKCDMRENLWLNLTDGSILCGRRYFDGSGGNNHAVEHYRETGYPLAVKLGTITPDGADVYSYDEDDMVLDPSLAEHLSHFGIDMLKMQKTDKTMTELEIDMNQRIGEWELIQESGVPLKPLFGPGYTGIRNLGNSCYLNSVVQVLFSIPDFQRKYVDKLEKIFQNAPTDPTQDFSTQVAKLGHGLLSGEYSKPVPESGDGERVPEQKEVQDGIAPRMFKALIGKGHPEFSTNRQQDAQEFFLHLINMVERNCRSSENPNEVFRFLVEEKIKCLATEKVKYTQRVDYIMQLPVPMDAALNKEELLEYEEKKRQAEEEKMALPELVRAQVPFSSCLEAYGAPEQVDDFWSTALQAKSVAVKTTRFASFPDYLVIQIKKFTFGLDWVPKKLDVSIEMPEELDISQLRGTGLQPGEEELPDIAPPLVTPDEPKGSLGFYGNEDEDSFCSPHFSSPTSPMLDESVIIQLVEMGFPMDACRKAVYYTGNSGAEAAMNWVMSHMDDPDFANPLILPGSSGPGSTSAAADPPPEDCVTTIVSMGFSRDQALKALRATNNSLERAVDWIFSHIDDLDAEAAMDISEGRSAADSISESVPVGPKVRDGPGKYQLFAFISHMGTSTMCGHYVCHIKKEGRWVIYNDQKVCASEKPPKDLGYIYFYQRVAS

| SMILES | outcome |
| --- | --- |
| Cc1cnc(-c2ccccc2C(C)C)nc1NCc1ccc(-n2ccnn2)cc1 | inactive |
